This is an account of results in PubChem BioAssay (Tox21).

The structures appear in SMILES notation. Unmarked numbers belong to inactive results. Results filed as inconclusive are left out. Activity calls are given as the source filed them. Unless noted, the call rests on the fitted dose curve.

Test [1] can be described thus: Nuclear factor erythroid 2-related factor 2/antioxidant responsive element (Nrf2/ARE) small molecule agonists: qHTS cell viability counter screen in human keratinocytes (AID 1919968; active means well fitted curve in the direction sought with a large enough effect in the repeat runs; an effect the other way counts as inactive or inconclusive; further: nearly all actives have a fitted effect of over 55% in size). In outline: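 KeratinoSens HaCaT cells, 1,500/well, preincubated 5 h, then exposed to compounds in DMSO for 23 h at 37 C/5% CO2. Viability read as CellTiter-Fluor fluorescence after 1 h, in the same wells as the ARE-luciferase read.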

Test [2] can be described thus: Nuclear factor erythroid 2-related factor 2/antioxidant responsive element (Nrf2/ARE) small molecule agonists: luciferase reporter gene qHTS assay in human keratinocytes (AID 1919969). Further: nearly all actives have a fitted effect of over 35% in size. Further: potency means the concentration at half of the fitted maximal effect.
Test [3] has as its target Gonadotropin-releasing hormone receptor (Homo sapiens) (UniProt P30968). Kind of test: Human gonadotropin-releasing hormone receptor (GnRHR) small molecule agonists, calcium flux assay in GnRHR-HEK293 cells (AID 1920063). Further: nearly all actives have a fitted effect of over 35% in size. In outline: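 HEK293 cells stably expressing human GnRHR were dye-loaded for 1 h at 37 C. Compound was added in agonist mode and fluorescence (Ex/Em 480/540) recorded kinetically for 3 min. Fifteen concentrations, triplicates.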

The target in test [4] is KiSS-1 receptor (Homo sapiens) (UniProt Q969F8). Kind of test: Human kisspeptin (KISS1R) small molecule agonists, calcium flux assay in KISS1R-HEK293 cells (AID 1920064; active means well fitted curve in the direction sought with a large enough effect in the repeat runs; an effect the other way counts as inactive or inconclusive). The procedure, abridged: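 HEK293 cells stably expressing human KISS1R were loaded with calcium dye for 1 h at 37 C, then given compound; fluorescence (Ex/Em 480/540) was read kinetically for 3 min. Fifteen concentrations, triplicate.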

The nature of test [5]: G protein-coupled receptor (GPCR) small molecule agonists, calcium flux assay: HEK293 wild type cell line counter screen (AID 1920065). The procedure, abridged: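 Wild-type HEK293 cells plated 18 h, loaded with calcium dye 1 h at 37 C, then compounds added in agonist mode (ATP as positive control). Kinetic fluorescence Ex/Em 480/540 recorded 3 min at 1 sec intervals; 15 concentrations, triplicate.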

Test [6] is described as follows: p53 small molecule agonists, cell-based qHTS assay with human liver microsomes (AID 1963577).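 Further: p53 response element beta-lactamase reporter cells with liver microsomes plus NADPH.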 The procedure, abridged:
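Steps: plate p53RE-bla cells, incubate 5 h at 37 C; add compound in DMSO; add microsomes (0.5 mg/mL final) and NADPH (0.5 mg/mL final); incubate 16 h at 37 C; add LiveBLAzer, 2 h RT; read fluorescence.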

Test [7] can be described thus: p53 small molecule agonists, cell-based qHTS assay with rat liver microsomes (AID 1963578). In outline:
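Metabolic activation is supplied by rat liver microsomes with NADPH (each 0.5 mg/mL final). p53RE-bla cells incubate with compound 16 h at 37 C; reporter activity is measured by LiveBLAzer fluorescence.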

Test [8] in a line: p53 small molecule agonists, cell-based qHTS assay with human liver microsomes: qHTS cell viability counter screen (AID 1963579). Further: nearly all actives have a fitted effect of over 45% in size. The procedure, abridged:
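After the 460/530 nm beta-lactamase read, CellTiter-Glo was added to the same wells and luminescence measured after 30 min at room temperature, giving viability of p53RE-bla cells treated 16 h with compounds plus microsomes and NADPH.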

A short description of test [9]: p53 small molecule agonists, cell-based qHTS assay with rat liver microsomes: qHTS cell viability counter screen (AID 1963580). Further: nearly all actives have a fitted effect of over 45% in size. The procedure, abridged: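 p53RE-bla HCT-116 cells (4,000/well) rested 5 h at 37 C, then given Tox21 compounds in DMSO with rat liver microsomes (0.5 mg/mL final) plus NADPH (0.5 mg/mL final) for 16 h at 37 C. Viability read by CellTiter-Glo luminescence after 30 min at room temperature.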

A short description of test [10]: p53 small molecule agonists, cell-based qHTS assay: qHTS cell viability counter screen (AID 1963581). Further: nearly all actives have a fitted effect of over 45% in size. The procedure, abridged:
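p53RE-bla HCT-116 cells, compounds added 5 h after plating and incubated 16 h at 37 C. Cytotoxicity measured in the same wells as intracellular ATP by CellTiter-Glo luminescence after 30 min at room temperature.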

A short description of test [11]: p53 small molecule agonists, cell-based qHTS assay (AID 1963582; active means well fitted activation curve with a large enough effect in the signal ratio in the repeat runs, not every such curve was filed as active; the % refers to the signal ratio). In outline:
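p53RE-bla reporter cells, compounds added in DMSO after 5 h plating, incubated 16 h at 37 C. Beta-lactamase read via 2 h room-temperature LiveBLAzer B/G FRET substrate, fluorescence intensity.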

For test [12], the target named is 5-hydroxytryptamine receptor 2A (Homo sapiens) (UniProt P28223). Kind of test: 5-hydroxytryptamine receptor 2A (HTR2A) small molecule antagonists, cell-based qHTS assay (AID 1963586). Further: nearly all actives have a fitted effect of over 45% in size. In outline: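 Antagonist-mode intracellular calcium assay: DOI (4 nM) added after 5 min compound pre-incubation at room temperature to dye-loaded HTR2A-CHO cells. Fluorescence followed for 3 min, sampled every second.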

For test [13] the target is unchanged. Briefly: 5-hydroxytryptamine receptor 2A (HTR2A) small molecule agonists, cell-based qHTS assay (AID 1963587). Further: nearly all actives have a fitted effect of over 30% in size. In outline: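 HTR2A-CHO cells, plated 18 h at 37 C/5% CO2, dye-loaded 1 h at 37 C; compounds in DMSO added by pin tool (agonist mode). Intracellular calcium flux read as kinetic fluorescence on FDSS over 2 min at 1 s intervals.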
The target of test [14] is Muscarinic acetylcholine receptor M1 (Homo sapiens) (UniProt P11229). Kind of test: Cholinergic receptor muscarinic 1 (CHRM1) small molecule antagonists, cell-based qHTS assay (AID 1963588). Further: nearly all actives have a fitted effect of over 40% in size. In outline: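 CHRM1-CHO calcium-flux assay, antagonist mode. Cells were seeded 18 h, dye-loaded 1 h at 37 C and given compound for 5 min at RT, then acetylcholine was added at 50nM. FDSS fluorescence was read 3 min; 15 concentrations, three runs.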

For test [15] the target is unchanged. Briefly: Cholinergic receptor muscarinic 1 (CHRM1) small molecule agonists, cell-based qHTS assay (AID 1963589). Further: nearly all actives have a fitted effect of over 35% in size. In outline:
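CHO cells stably expressing human CHRM1 were loaded with calcium dye for 1 h at 37 C, then compound was added in agonist mode. Intracellular calcium fluorescence was followed kinetically at 1 s intervals. Fifteen concentrations were tested in three independent runs.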

Test [16] can be described thus: cAMP Responsive Elements (CRE) small molecule agonists, cell-based qHTS assay (AID 1963590). In outline:
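CRE-bla HEK 293T cells, 2,000/well in DMEM with 10% dialyzed FBS and 25 mM HEPES, pre-incubated 18 h at 37 C, then exposed to compound 3 h at 37 C. Beta-lactamase reporter read with LiveBLAzer B/G FRET substrate after 2 h at room temperature.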

A short description of test [17]: cAMP Responsive Elements (CRE) small molecule antagonists, cell-based qHTS assay (AID 1963591; active means well fitted inhibition curve with a large enough effect in the signal ratio in the repeat runs, not every such curve was filed as active; the % refers to the signal ratio). The procedure, abridged:
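CRE-bla HEK293T cells plated 18 h, then given compound plus NKH477 at 0.25 uM final for 3 h at 37C. Beta-lactamase reporter read with LiveBLAzer B/G FRET substrate after 2 h at room temperature.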

Test [18] addresses D(2) dopamine receptor (Homo sapiens) (UniProt P14416). Briefly: Dopamine D2 receptor (DRD2) small molecule agonists, cell-based qHTS assay (AID 1963594). Further: nearly all actives have a fitted effect of over 35% in size. In outline:
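HEK293 cells stably expressing DRD2 were cultured 24 h at 37 C, then given Ro20-1724 (0.1 mM final) and compounds for 10 min at room temperature. NKH477 (200nM) was then added for 30 min. cAMP was read by HTRF.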

The target is the same in test [19]. Kind of test: Dopamine D2 receptor (DRD2) small molecule antagonists, cell-based qHTS assay (AID 1963595; active means well fitted inhibition curve with a large enough effect in the signal ratio in the repeat runs, with a control signal flat; the % refers to the signal ratio). The procedure, abridged:
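Human DRD2 antagonist qHTS measuring cAMP by HTRF. The cells are exposed to compound for 10 min, then to NKH477 (200 nM) and quinpirole (12 nM) for 30 min at RT, with Ro20-1724 (0.1 mM) present throughout.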

Test [20] deals with Beta-2 adrenergic receptor (Homo sapiens) (UniProt P07550). Kind of test: Adrenergic beta2 receptor (ADRB2) small molecule antagonists, cell-based qHTS assay (AID 1963592). Further: series mostly up to about 92 µM; nearly all actives have a fitted effect of over 50% in size. The procedure, abridged:
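Cells (CHO, stable ADRB2 overexpression) incubated 18-20hr at 37C; compounds added from DMSO; agonist mix (1nM isoproterenol, 100uM IBMX, 25uM Ro-20-1724) added; 0.5hr RT; d2-cAMP and anti-cAMP-cryptate added; 1hr RT; 665/615 nm read.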
On the % scale 0 is the no-effect control and ±100 the full control effect.

Beta-2 adrenergic receptor (Homo sapiens), sequence (P07550 whole entry, looked up): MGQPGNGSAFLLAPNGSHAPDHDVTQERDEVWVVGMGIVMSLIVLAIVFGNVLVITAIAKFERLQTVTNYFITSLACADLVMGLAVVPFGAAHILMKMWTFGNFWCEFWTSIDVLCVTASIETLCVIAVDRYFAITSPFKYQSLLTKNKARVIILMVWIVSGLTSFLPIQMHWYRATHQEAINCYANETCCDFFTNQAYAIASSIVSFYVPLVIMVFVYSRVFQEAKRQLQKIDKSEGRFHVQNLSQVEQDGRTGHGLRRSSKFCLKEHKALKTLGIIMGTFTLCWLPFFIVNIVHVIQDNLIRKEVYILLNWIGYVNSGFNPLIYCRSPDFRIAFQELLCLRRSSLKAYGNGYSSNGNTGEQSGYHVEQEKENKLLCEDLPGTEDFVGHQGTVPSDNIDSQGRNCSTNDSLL
5-hydroxytryptamine receptor 2A (Homo sapiens), sequence (P28223 whole entry, looked up): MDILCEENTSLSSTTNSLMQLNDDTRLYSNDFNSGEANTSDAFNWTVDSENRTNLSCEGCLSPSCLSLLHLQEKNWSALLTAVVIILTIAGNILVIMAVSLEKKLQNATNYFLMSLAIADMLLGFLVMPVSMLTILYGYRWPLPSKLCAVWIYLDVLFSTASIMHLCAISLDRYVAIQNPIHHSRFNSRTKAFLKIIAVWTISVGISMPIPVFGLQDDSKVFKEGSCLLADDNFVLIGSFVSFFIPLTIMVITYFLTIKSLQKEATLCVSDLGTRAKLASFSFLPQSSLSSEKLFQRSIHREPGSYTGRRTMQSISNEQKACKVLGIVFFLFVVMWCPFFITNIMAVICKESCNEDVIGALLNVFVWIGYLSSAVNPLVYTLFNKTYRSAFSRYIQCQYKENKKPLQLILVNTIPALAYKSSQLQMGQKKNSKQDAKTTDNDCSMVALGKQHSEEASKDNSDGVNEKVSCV
Muscarinic acetylcholine receptor M1 (Homo sapiens), sequence (P11229 whole entry, looked up): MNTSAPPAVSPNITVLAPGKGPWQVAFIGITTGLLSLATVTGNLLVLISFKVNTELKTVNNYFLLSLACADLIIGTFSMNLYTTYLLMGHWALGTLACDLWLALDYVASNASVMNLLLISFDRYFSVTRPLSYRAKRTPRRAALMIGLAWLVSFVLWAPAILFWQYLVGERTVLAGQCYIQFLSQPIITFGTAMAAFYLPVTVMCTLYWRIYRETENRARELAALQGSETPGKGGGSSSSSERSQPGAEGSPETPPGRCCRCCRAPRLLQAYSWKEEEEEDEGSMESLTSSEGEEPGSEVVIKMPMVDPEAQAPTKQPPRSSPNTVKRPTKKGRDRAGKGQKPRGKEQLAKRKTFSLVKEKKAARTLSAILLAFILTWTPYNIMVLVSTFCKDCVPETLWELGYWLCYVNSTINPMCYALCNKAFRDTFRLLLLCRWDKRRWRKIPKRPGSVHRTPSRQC
KiSS-1 receptor (Homo sapiens), sequence (Q969F8 whole entry, looked up): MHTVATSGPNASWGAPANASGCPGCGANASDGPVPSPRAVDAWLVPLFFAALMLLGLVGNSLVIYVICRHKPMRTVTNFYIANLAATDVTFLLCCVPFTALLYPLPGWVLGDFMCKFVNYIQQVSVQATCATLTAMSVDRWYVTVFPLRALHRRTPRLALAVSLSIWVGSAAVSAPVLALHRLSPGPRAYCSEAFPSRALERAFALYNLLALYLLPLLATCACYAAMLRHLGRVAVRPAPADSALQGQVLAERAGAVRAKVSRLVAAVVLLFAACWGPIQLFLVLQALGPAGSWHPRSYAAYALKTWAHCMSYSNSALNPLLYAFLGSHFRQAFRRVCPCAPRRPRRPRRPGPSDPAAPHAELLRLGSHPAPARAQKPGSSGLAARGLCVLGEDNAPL
D(2) dopamine receptor (Homo sapiens), sequence (P14416 whole entry, looked up): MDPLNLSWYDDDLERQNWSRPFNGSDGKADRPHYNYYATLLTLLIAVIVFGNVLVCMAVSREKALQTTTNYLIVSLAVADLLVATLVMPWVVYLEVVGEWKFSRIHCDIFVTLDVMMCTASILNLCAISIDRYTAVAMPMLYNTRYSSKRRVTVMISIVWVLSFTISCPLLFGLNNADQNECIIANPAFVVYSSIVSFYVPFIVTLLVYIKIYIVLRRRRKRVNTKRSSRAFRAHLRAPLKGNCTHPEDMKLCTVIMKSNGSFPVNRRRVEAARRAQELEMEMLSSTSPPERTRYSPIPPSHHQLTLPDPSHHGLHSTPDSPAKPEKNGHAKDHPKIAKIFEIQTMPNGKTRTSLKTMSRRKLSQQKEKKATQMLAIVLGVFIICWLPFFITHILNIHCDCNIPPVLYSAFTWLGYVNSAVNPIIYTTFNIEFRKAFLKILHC
Gonadotropin-releasing hormone receptor (Homo sapiens), sequence (P30968 whole entry, looked up): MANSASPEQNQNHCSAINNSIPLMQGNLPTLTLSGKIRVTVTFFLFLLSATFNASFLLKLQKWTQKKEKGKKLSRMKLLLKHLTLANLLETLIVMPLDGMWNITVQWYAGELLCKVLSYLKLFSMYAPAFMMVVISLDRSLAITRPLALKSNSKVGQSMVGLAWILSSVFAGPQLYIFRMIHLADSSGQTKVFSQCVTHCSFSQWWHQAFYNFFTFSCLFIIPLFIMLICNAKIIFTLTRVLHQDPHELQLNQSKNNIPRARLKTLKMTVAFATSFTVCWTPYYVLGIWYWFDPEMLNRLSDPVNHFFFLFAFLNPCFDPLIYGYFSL

For the compound `CCCCCCOC(=O)c1ccccc1O`, the Potency entry in [1], in [2], in test [3], in test [4], in test [5] and in test [6] was “inactive” throughout. The Potency entry in test [7], in [8], in test [9], in test [10], in test [11] and in [12] was “inactive” each time. Besides, the Potency result in [13], in [14], in [15], in [16], in test [17] and in test [18] was “inactive” each time. Moreover, the Potency entry in [19] is “inactive”.

Consider `CC(C)C(=O)OCCOc1ccccc1`, for which the Potency entry in test [1], in test [2], in [3], in test [4], in [5] and in [6] was “inactive” throughout. The Potency result in test [7], in [8], in [9], in test [10], in [11] and in test [12] was “inactive” each time. The Potency result in test [13], in test [14], in test [15], in [16], in test [17] and in [18] was “inactive” each time. Also, the Potency result in test [19] was “inactive”.

For `N[C@H](C(=O)O)c1ccc(O)cc1`, the activity change, negative = cytotoxicity was 7.62% [at 19 µM] in test [1], 0.34% [at 13.5 µM] in test [8], 4.85% [at 13.5 µM] in test [9] and -1.01% [at 13.5 µM] in [10]. In [2], the activity, positive = activation is 16.5% [at 19 µM]. The activity change in test [3] is -1.58% [at 11.8 µM, hits give high values]. Further, the activation in [4] is 3.74% [at 15.8 µM]; in test [5], 0.205% [at 11.8 µM]; in test [6] it was 0.205% [at 13.5 µM]; in [7], 0.317% [at 13.6 µM]; in [11] it was -1.96% [at 13.5 µM]; in [13], -0.912% [at 15.9 µM]. Besides, the results for the activation in test [15], in test [16] and in test [18] were 0.717% [at 15.8 µM], -0.179% [at 19 µM] and -12.3% [at 19 µM], respectively. The activity, negative = inhibition was 57.4% [at 12.7 µM] in test [12] and 8.36% [at 12.6 µM] in [14]. The results for the activity change, negative = inhibition in [20] and in [19] were -0.335% [at 19 µM] and 7.69% [at 18.9 µM], respectively.

For the compound `C=CCn1cc[n+](C)c1`, the Potency result in test [1], in test [2], in [3], in test [4], in test [5] and in test [6] was “inactive” throughout. Also, the Potency result in test [7], in test [8], in test [9], in test [10], in [11] and in test [12] was “inactive” in each case. In addition, the Potency result in test [13], in [14], in [15], in test [16], in test [17] and in test [20] was “inactive” each time. The Potency entry in test [18] and in test [19] was “inactive” each time.

In the case of `CC[N+](C)(C)c1cccc(O)c1`, the Potency entry in test [1], in test [2], in test [3], in [4], in test [5] and in test [6] was “inactive” in each case. Further, the Potency result in test [7], in [8], in test [9], in [10], in test [11] and in [12] was “inactive” in each case. Also, the Potency entry in [13], in [14], in test [15], in [16], in [20] and in test [19] was “inactive” throughout.

With `CCCCC(C)C(=O)O` (configuration not stated), the Potency entry in test [1], in test [2], in test [3], in [4], in [5] and in test [6] was “inactive” each time. The Potency entry in [7], in test [8], in [9], in test [10], in test [11] and in test [12] was “inactive” each time. Further, the Potency result in test [13], in test [14], in test [15], in test [16], in test [20] and in test [18] was “inactive” each time. The Potency result in test [19] is “inactive”.

Take `c1ccc2c(c1)CCc1ccccc1N2`: the Potency entry in test [1], in test [3], in test [4], in [5], in test [6] and in test [7] was “inactive” in each case. Also, the Potency result in test [8], in test [9], in test [10], in [11], in [12] and in test [13] was “inactive” each time. Besides, the Potency result in test [14], in test [15], in test [16], in test [17], in test [18] and in test [19] was “inactive” throughout. The Potency in test [2] is 61.4 µM (active).

On to `O=C(O)Cc1cccc(-c2cc(CCCCCCc3ccc(O[C@H]4O[C@H](CO)[C@@H](O)[C@H](O)[C@@H]4O)c(-c4cccc(CC(=O)O)c4)c3)ccc2O[C@H]2O[C@H](CO)[C@@H](O)[C@H](O)[C@@H]2O)c1`, for which the activity change, negative = cytotoxicity in test [1] is -1.5% [at 0.349 µM]; in test [8], 0.362% [at 0.249 µM]; in test [9] it was 2.63% [at 0.249 µM]; in test [10] it was -10.7% [at 0.249 µM]. The activity, positive = activation in test [2] was -5.74% [at 0.349 µM]. Also, the activity change in test [3] was -0.17% [at 0.217 µM, hits give high values]. The activation in [4] was -0.687% [at 0.29 µM]; in [5] it was -0.122% [at 0.217 µM]; in [6] it was -2.66% [at 0.249 µM]; in [7], 1.81% [at 0.249 µM]; in [11], -0.0536% [at 0.249 µM]; in test [13] it was 17.6% [at 0.292 µM]. For the same compound, the activation was -0.265% [at 0.29 µM] in [15], 1% [at 0.349 µM] in test [16] and -1.23% [at 0.349 µM] in [18]. The activity, negative = inhibition in test [12] was 2.29% [at 0.233 µM]; in test [14], 12.9% [at 0.232 µM]. In addition, the results for the activity change, negative = inhibition in [17] and in test [19] were -10.4% [at 0.349 µM] and -1.71% [at 0.348 µM], respectively.
